Measured values reported in PubChem BioAssay AID2326 (National Center for Advancing Translational Sciences (NCATS), 2010).
Among all 270,000 compounds or so, about 1,100 (0.41%) were called active. Where a call stands in place of a potency, no number is given. Another 3% or so got no clear call; they are omitted. The sample holds actives, similar compounds and a random draw of the others, so the mix is not that of the screen. Calls follow the shape of the full dose curve.
Potency is read from the fitted curve at half-maximal effect.

Experiment: qHTS Assay for Inhibitors of Influenza NS1 Protein Function; also: actives are rising curves; nearly all actives have a fitted effect of over 50% in size
Conditions: series mostly up to 46.1 µM
Source text: NIH Chemical Genomics Center [NCGC]
NIH Molecular Libraries Probe Centers Network [MLPCN]
Assay Submitter (PI): Daniel Engel
Influenza is a world-wide public health problem and emerging forms of the virus have the potential to cause a pandemic of equal or greater magnitude to the outbreaks recorded in 1918, 1957 or 1968. Vaccine development is proceeding and there also exist two classes of anti-influenza compounds. However these therapeutic modalities are neither fully effective nor widely enough available to fulfill global needs. In addition their potential usefulness against newly emergent strains is not known. Efforts are needed to develop novel agents against influenza virus, including broad-spectrum agents. Identification of small molecules that inhibit NS1 function either directly or by interfering with specific cellular pathways may be a key to increasing our defense against the virus.
We have miniaturized and optimized a cell based assay in which NS1 from influenza A is expressed in the budding yeast S. cerevisiae. NS1 is a multi-functional protein that counters the host innate immune response and facilitates viral versus cellular gene expression. Expression of NS1 causes a pronounced slow growth phenotype in yeast due to its intrinsic molecular activities. Small molecules that suppress the slow growth phenotype can be identified by a straightforward growth recovery assay using optical density (OD) as the measurement. The same yeast strain not expressing NS1 was used as positive control in the yeast growth recovery assay.
The yeast S. cerevisiae control and NS1 expressing cells were kindly supplied by laboratory of Dr. Daniel Engel, University of Virginia. Yeast starter cultures were stored in single use aliquots at -80C.
1. Yeast culture medium per liter: 1.2 g Yeast Nitrogen Base (w/out amino acids and Ammonium Sulphate), 5.0g Ammonium Sulphate, 0.77g -URA DO (drop-out) Supplement, adjust pH to 6.0. Adjust to 2% glucose prior to inoculating with yeast.
2. Yeast assay medium: 1.2 g Yeast Nitrogen Base (w/out amino acids and Ammonium Sulphate), 5.0g Ammonium Sulphate, 0.77g -URA DO (drop-out) Supplement, adjust pH to 6.0. Adjust to 2% D-galactose prior to inoculating with yeast.
1. Inoculate 100 mls of yeast culture medium with 1 ml of frozen yeast aliquote. Incubate overnight at 30C, 250RPM.
2. Harvest overnight culture at 4000 RPM and wash pellet with 15 mls H2O 3x.
3. Re-suspend washed pellet in 10 mls of yeast assay medium.
4. Prepare a 1:100 dilution of re-suspended culture in yeast assay medium.
5. Dispense 3.5 ul per well of reagents in step 4 in columns 2-48 in a black clear bottom 1536 well plate.
6. Dispense 3.5 ul per well of yeast assay medium in column 1 only.
7. Transfer 23 nl of compound per well.
8. Dispense 3.5 ul per well of yeast assay medium in columns 1-48.
9. Read plate using Viewlux protocol for optical density 600 (OD600) using excitation filter 600nm.
For `CC(C)c1ccc(OCC(=O)N2CCN(C)CC2)c(Br)c1`, the Potency was “inactive”. For `CC(=O)N1c2ccc(S(=O)(=O)N3CCCC(C(=O)Nc4cccc(F)c4)C3)cc2CC1C` (centres undefined), the Potency was “inactive”. In the case of `Cc1ccc(CSc2nc(-c3ccccc3)c(C#N)c(=O)[nH]2)cc1`, the Potency is reported as “inactive”. With `CCc1ccc(C(=O)OCC(=O)Nc2cccc(S(=O)(=O)NC3=NCCCCC3)c2)cc1` the Potency was “inactive”. For `COc1ccc(CC(=O)N/N=C/c2cc([N+](=O)[O-])cc(Br)c2O)cc1`, the Potency was “inactive”. In the case of `O=C(O)CC(c1ccccc1)n1cnnn1` (centres undefined), the Potency is reported as “inactive”. In the case of `COc1cc(CNCc2ccc(OC)c3ccccc23)cc(OC)c1OC`, the Potency is reported as “inactive”. In the case of `Cc1ccc(CSc2nsc(C)c2C#N)cc1`, the Potency is reported as “inactive”. With `Cn1c(=O)c(=O)n(C)c2cc(S(=O)(=O)CCC(=O)N3CCCCC3)ccc21` the Potency was “inactive”. With `O=C(O)CC(CC(=O)N1CCOCC1)c1ccccc1` (centres undefined) the Potency was “inactive”. With `CCOC(=O)CC1COCCN1C(=O)c1cc(COc2ccc(F)c(F)c2)on1` (centres undefined) the Potency was “inactive”. In the case of `CCOC(=O)c1ccccc1N1C(=O)C2Sc3[nH]c(=O)sc3C(/C=C/c3ccccc3)C2C1=O` (centres undefined), the Potency is reported as “inactive”. With `O=C(Cc1cccs1)NCc1cccc(C(F)(F)F)c1` the Potency was “inactive”. With `Cc1ccc(SCC(=O)c2sc(-c3ccccc3)nc2C)cc1` the Potency was “inactive”. With `NS(=O)(=O)c1cccc(NC(=O)CSc2nc3ccccc3n2-c2ccccc2)c1` the Potency was “inactive”. With `CC(C)(COC(=O)Nc1ccccc1)COC(=O)Nc1ccccc1` the Potency was “inactive”. In the case of `O=S(=O)(NCc1ccc(Cl)cc1Cl)c1cccs1`, the Potency is reported as “inactive”. In the case of `CCOC(=O)CC1(NC(=O)c2cc(COc3cncc(Cl)c3)on2)CCCCC1`, the Potency is reported as “inactive”. For `COCCCNc1nc2c(-c3cccc(C)c3)nnn2c2ccc(Cl)cc12`, the Potency was “inactive”. With `CSc1nccc(NC(=O)c2ccc(C(C)(C)C)cc2)n1` the Potency was “inactive”. With `COC(=O)C1=C(C)NC(=O)NC1/C=C/c1ccccc1` (centres undefined) the Potency was “inactive”. With `O=C(N/N=C/c1ccccc1O)C1CCCC1` the Potency was “inactive”. For `CCC(C)c1ccc(NC(=S)N2CCCC2)cc1` (centres undefined), the Potency was “inactive”. In the case of `COc1ccc(NCCc2ccccn2)cc1`, the Potency is reported as “inactive”. In the case of `COc1ccc(C(=O)CC(=O)C(=O)Nc2cc([N+](=O)[O-])ccc2OC)cc1`, the Potency is reported as “inactive”. For `CCCc1[nH]nc2c1C(C1CC=CCC1)C(C#N)=C(N)O2` (centres undefined), the Potency was “inactive”. In the case of `COc1cccc(OC)c1C(=O)Nc1nnc(C(C)C)s1`, the Potency is reported as 3.98 µM (active). With `COc1ccc(Nc2ncnc3ccc(Br)cc23)c(OC)c1` the Potency was “inactive”. For `CCCc1[nH]nc2c1C(c1c(C)nn(-c3ccccc3)c1Cl)C(C#N)=C(N)O2` (centres undefined), the Potency was “inactive”. With `O=C(CCS(=O)(=O)c1ccccc1)Nc1nc2c(s1)CCCC2` the Potency was “inactive”. For `COc1ccc(C=C(C#N)C#N)c(CSc2ccccn2)c1`, the Potency was “inactive”. For `CCOc1ccccc1/C=N/Nc1nc2ccccc2o1`, the Potency was “inactive”. With `O=C(N/N=C/c1cccc(OCc2ccccc2)c1)c1ccc(Br)o1` the Potency was “inactive”. In the case of `O=C(COc1ccc(Cl)cc1Cl)N/N=C/c1ccccn1`, the Potency is reported as “inactive”. For `CN(CC(=O)Nc1ccc(F)cc1)C(=O)c1ccc(-c2ccc(Cl)cc2)o1`, the Potency was “inactive”. For `COc1ccc(C(C(=O)NC2CCCCC2)N(C(=O)Cc2c[nH]c3ccccc23)c2ccccc2)cc1OC` (centres undefined), the Potency was 11.2 µM (active). In the case of `CCCn1c(=N)n(CC(=O)c2ccc(Cl)c(Cl)c2)c2ccccc21`, the Potency is reported as “inactive”. For `COc1ccc(NC(=O)CSc2nc3ccccc3c(=O)n2C)cc1`, the Potency was “inactive”. In the case of `CC(C)(C)c1ccc(SCCc2ccncc2)cc1`, the Potency is reported as “inactive”. For `O=C1c2cccc(OCC(=O)N3N=C(c4cccs4)CC3c3ccc(F)cc3)c2CCN1Cc1ccccc1` (centres undefined), the Potency was 5.01 µM (active). For `Cc1ccc(-c2ccc(=O)n(CC(=O)NCCCN3CCCCC3)n2)cc1`, the Potency was 3.55 µM (active). For `Cc1ccc(NS(=O)(=O)c2ccc(-c3coc(C)n3)cc2)c(C)c1`, the Potency was “inactive”. In the case of `O=C(Cc1ccc(Cl)cc1)NC(=S)Nc1ccccc1O`, the Potency is reported as “inactive”. For `O=C(CSc1nc2ccccc2c(=O)[nH]1)Nc1nc(-c2ccc(Br)cc2)cs1`, the Potency was “inactive”. With `COc1ccc(C(=O)NC(=S)N2CCCCC2c2cccnc2)cc1OC` (centres undefined) the Potency was “inactive”. In the case of `Cc1ccc(CNC(=O)C(=O)c2cn(CC(=O)N3CCCC3)c3ccccc23)cc1`, the Potency is reported as “inactive”. For `Cc1cccc(N=C2NN=C(c3c[nH]c4ccccc34)CS2)c1`, the Potency was 14.1 µM (active). For `Cc1nc(N2CCOCC2)sc1C(=O)NN`, the Potency was “inactive”. With `COc1ccc(-c2nc(CS(=O)CC(=O)NCc3ccccn3)c(C)o2)cc1` (centres undefined) the Potency was 14.1 µM (active). For `O=C(NC(=S)N1CCCCC1c1cccnc1)c1ccccc1` (centres undefined), the Potency was “inactive”. In the case of `CCCc1[nH]nc2c1C(c1ccc(Br)s1)C(C#N)=C(N)O2` (centres undefined), the Potency is reported as 2.51 µM (active). For `Cc1nonc1NC(=O)c1oc2ccccc2c1C`, the Potency was “inactive”. With `COCCN1C(=O)N(c2ccc(Cl)cc2)C(=O)C1CC(=O)Nc1cc(OC)cc(OC)c1` (centres undefined) the Potency was “inactive”. For `Cc1ccc(NS(=O)(=O)c2ccc3c(c2)n(C)c(=O)c(=O)n3C)c(C)c1`, the Potency was “inactive”. For `O=C(Cc1cc(=O)[nH][nH]1)N/N=C/c1ccccc1[N+](=O)[O-]`, the Potency was 8.91 µM (active). For `Cc1nnc(NC(=O)Cn2c(=O)sc3ccccc32)s1`, the Potency was “inactive”. In the case of `CCN(CC(=O)Nc1ccc(C)c(S(=O)(=O)N(C)C)c1)Cc1ccccc1`, the Potency is reported as “inactive”. With `Cc1cccc(C(=O)NC(=S)N(C)C2CCCCC2)c1` the Potency was “inactive”. For `COc1ccc(/C=C2\SC(=O)N(CCC(=O)NC3CCS(=O)(=O)C3)C2=O)cc1` (centres undefined), the Potency was “inactive”. With `CNC(=O)c1sc(Nc2ccc(OCc3ccccc3)cc2)nc1C` the Potency was “inactive”. With `Cc1ccc(-n2c(SCC(=O)N3CCC(C(=O)O)CC3)nc3ccccc3c2=O)cc1C` the Potency was “inactive”. With `CCOc1cc(CO)ccc1OCC(=O)N1CCCCC1` the Potency was “inactive”. For `COc1ccc(CCc2nc(-c3cccs3)no2)cc1`, the Potency was “inactive”. In the case of `O=C(CSc1ccc(-c2ccccn2)nn1)Nc1ccccc1`, the Potency is reported as “inactive”.
